Hit rate of the full screen: of about 52,000 compounds, about 4,300 (8.3%) were called active. The list comes from a sample in which actives are over-represented; it also holds similar structures and randomly drawn compounds. Unmarked numbers belong to inactive results. Rule as the data show it: active = survival mostly below about 52% (no sharp cut-off); inactive = mostly above about 56%.
tested on: DeltatarO mutant; test: growth inhibition of S. aureus wild type versus tarO mutant, primary screen, teichoic acid synthesis inhibitors, RN4220, OD600 (AID 463173); conditions: OD600, 18 h, stronger effect = lower value, screened at 18.75 µg/mL (by protocol)

| Structure (SMILES) | survival |
| --- | --- |
| COc1ccc(-n2nc3ccc(NC(=O)c4ccc(-c5cc(Cl)ccc5Cl)o4)cc3n2)cc1 | 40% (active) |
| CC1=C(C(=O)OCC2CCCCC2)C(c2ccc(Cl)cc2Cl)CC(=O)N1 (configuration not stated) | 82% |
| CN(C)c1ccc(CNC(=O)CCC(=O)N2Cc3ccccc3Oc3ncccc32)cc1 | 83% |
| Cc1cc(NC(=O)C2C3C(=O)N(c4ccccc4Cl)C(C(=O)NC(C)(C)C)C34C=CC2(C)O4)no1 (configuration not stated) | 108% |
| O=C(Nc1c(-c2ccc(F)cc2)nc2ccccn12)c1ccccc1F | 139% |
| Cn1nnnc1SCCCNCc1cccc(OCc2ccc(Cl)cc2)c1 | -3% (active) |
| C=Cc1ccc(CSc2nc(-c3ccc(Cl)cc3)nc3c2Cc2c(CO)cnc(C)c2O3)cc1 | 70% |
| CCN1CCN(c2cc(C)c3cc(NC(=O)c4cc(Br)ccc4Cl)ccc3n2)CC1 | 32% (active) |
| CCN(C(=O)Cc1ccccc1OC)c1nnc(-c2ccncc2)s1 | 70% |
| COC(=O)c1c(C)sc(-c2c(-c3ccc4c(c3)OCCO4)[nH]c3c2c(=O)n(C)c(=O)n3C)c1O | 43% (active) |
| CCN(CC)c1ccc(NC(=O)C(NS(=O)(=O)c2cccs2)C(C)C)c(C)c1 (configuration not stated) | 141% |
| O=C(c1noc2c1CCCCC2)N1CCN(c2cccc(Cl)c2)CC1 | 69% |
| CC(C)(C)c1ccc(-c2nc(SCC(=O)Nc3ccc(Cl)cc3)[nH]c(=O)c2C#N)cc1 | -2% (active) |
| Cc1cc(C)cc(OCCOCCn2c(-c3ccc(Cl)cc3)nc3ccccc3c2=O)c1 | 43% (active) |
| O=C(CSc1cn(CC(=O)N2CCOCC2)c2ccccc12)Nc1ccccc1F | 88% |
| COc1ccc(OC)c(NS(=O)(=O)c2ccc(-n3cccn3)cc2)c1 | 95% |
| CCOc1ccc(CCNC(=O)c2cnc3sc(N4CCC(C)CC4)nn3c2=O)cc1 | 84% |
| COc1ccc(NC(=O)CN(C)S(=O)(=O)c2ccc3nc(C)sc3c2)cc1Cl | 82% |
| O=C(CCCn1c(=O)[nH]c2ccccc2c1=O)NCc1ccccc1Cl | 123% |
| Cc1ccccc1CSc1nnc2[nH]c(=O)cc(C)n12 | 84% |
| CCC(=O)N1c2ccccc2CC1C(=O)NCCc1cc(OC)c(OC)c(OC)c1 (configuration not stated) | 129% |
| Cn1nnnc1SCCCNCc1cccc(OCc2ccccc2)c1 | 85% |
| CCOC(=O)c1c(S(=O)(=O)N2CCCC(C(=O)Nc3cccc(C)n3)C2)c(C)n(C)c1C (configuration not stated) | 87% |
| Cc1ccc(/C=C/c2onc(C)c2S(=O)(=O)N2CCC(C(=O)Nc3cc(C)ccc3C)CC2)cc1 | 78% |
| COc1ccccc1NC(=O)c1sc2ncn(Cc3ccccc3Cl)c(=O)c2c1C | 99% |
| O=C(NCCc1csc(-c2ccc(Cl)cc2)n1)c1cccs1 | 89% |
| Oc1ccccc1C1OCC(C2CC=CCC2)CO1 (configuration not stated) | 96% |
